Shown are actives, neighbours in structure and some others; about 15% of the full set was active somewhere.
ALOX12 inh = ALOX12 (human) lipoxygenase inhibition; Potency, µM (highest dose often 108 µM), inactives show at the top dose activity change, negative = inhibition, usual class: inhibitors; purified 12hLO, xylenol orange hydroperoxide absorbance; P18054; 580,000 tested, 1.1% active
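Purified human 12hLO (150 nM final) in 25 mM Hepes, 0.01% Triton X-100, pH 7.0 was preincubated 15 min at room temperature with compound. Then 40 uM arachidonic acid was added, 30 min. Hydroperoxide was read by Fe-XO absorbance ratio 573/405 nm.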
DT40 TDP1 CPT = growth inhibition of DT40 Tdp1-/-;hTDP1 cells with camptothecin (screen for TDP1 inhibitors). Potency, µM (titrated, usually from 46.2 µM), for inactives: at the top dose activity change, negative = growth inhibition, hits mostly inhibitors. AID 686979. chicken DT40 Tdp1-/-;hTDP1 cells + 20 nM CPT, ATP luminescence, 48 h. 420,000 tested, 12% active; note: nearly all actives have a fitted effect of over 55% in size
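Cell growth measured by CellTiter-Glo luminescence after a minimum 48 h, 37 C compound exposure with 20 nM CPT in Tdp1-knockout DT40 cells stably expressing hTDP1, seeded 400/well; qHTS titration format.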
VP16 counter = Gal4-VP16 reporter inhibition counter-screen; AID 2546; Potency, µM (series often up to 53.6 µM), for inactives: top-dose activity, negative = inhibition, hits mostly inhibitors; Drosophila S2 Gal4-VP16 UAS-luciferase, luminescence, 20 h; 310,000 tested, 3.5% active;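 note: Gal4-VP16 expression switched on by copper sulfate through the metallothionein promoter; nearly all actives have a fitted effect of over 50% in size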
ELG1 repair inh = ELG1-dependent DNA repair inhibition. HEK293T ELG1-luciferase reporter, luminescence, 16 h; DNA damage induced by 5-fluorouridine. 330,000 tested, 2.3% active. AID 504467. Potency, µM (top dose mostly 46.1 µM), for the others: at the highest dose activity change, negative = inhibition, most hits filed as inhibitors; note: nearly all actives have a fitted effect of over 55% in size
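Reporter activity after DNA damage by 5-fluorouridine is monitored. Compound-treated cells incubate 16 hr at 37 °C, then ONE-Glo is added for 30 min before luminescence reading.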
RORg inh = ROR gamma (mouse) transcription inhibition. Drosophila S2 Gal4-RORgamma UAS-luciferase reporter, 20 h. Potency, µM (highest dose often 53.6 µM), for inactives: at the highest dose activity change, negative = inhibition, usual class: inhibitors. 310,000 tested, 5.4% active. AID 2551; note: nearly all actives have a fitted effect of over 60% in size
Target sequence (P51450 whole entry, looked up, the tested form may be a part): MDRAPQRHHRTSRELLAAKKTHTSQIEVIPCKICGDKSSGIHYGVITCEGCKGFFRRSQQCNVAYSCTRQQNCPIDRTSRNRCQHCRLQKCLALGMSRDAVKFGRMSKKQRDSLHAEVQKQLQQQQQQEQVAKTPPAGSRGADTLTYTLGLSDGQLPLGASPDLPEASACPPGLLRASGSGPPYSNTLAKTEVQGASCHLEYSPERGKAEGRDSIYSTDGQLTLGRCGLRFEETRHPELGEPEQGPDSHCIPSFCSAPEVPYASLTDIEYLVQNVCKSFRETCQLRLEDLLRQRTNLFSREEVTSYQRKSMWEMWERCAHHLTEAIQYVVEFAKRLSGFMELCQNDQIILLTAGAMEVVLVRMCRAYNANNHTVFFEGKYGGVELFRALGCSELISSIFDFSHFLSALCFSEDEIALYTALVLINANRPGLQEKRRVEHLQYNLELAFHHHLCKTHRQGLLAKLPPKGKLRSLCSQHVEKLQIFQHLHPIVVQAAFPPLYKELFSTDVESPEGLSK
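ROR gamma transcriptional activity was tracked as Gal4-UAS luciferase output in stably transfected Drosophila Schneider cells, with compound added 1 hr before 700 uM copper sulfate induction and a 20 hr ambient-temperature incubation.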
TDP1 cell noCPT = qHTS for Inhibitors of human tyrosyl-DNA phosphodiesterase 1 (TDP1): qHTS in cells in absence of CPT; DT40 Tdp1-/- hTDP1 cells, no CPT, ATP luminescence, 48 h; Potency, µM (series often up to 46.2 µM), for the others: at the top dose activity change, negative = growth inhibition, actives largely listed as inhibitors; 420,000 tested, 15% active; note: nearly all actives have a fitted effect of over 55% in size
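Compound effects on proliferation are scored in DT40 Tdp1-/-;hTDP1 cells in the absence of CPT. ATP levels (CellTiter-Glo luminescence) are recorded after a ≥48 hr, 37 °C incubation.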
* hit, by the source's call; ? = inconclusive; / = not tested or not shown; [ ] = dose if it differs, or a comment. Calls come from the whole dose curve; as a rule, active = well fitted curve in the direction sought with a large enough effect; inconclusive = small, poorly fitted or top-dose-only effect, or another doubt; inactive = no such curve, though single readings can be large; an effect the other way counts as inactive or inconclusive. % is set by controls: 0 for no effect and ±100 for the full control effect; potency is the fitted concentration of half-maximal effect.

SMILES	ALOX12 inh	DT40 TDP1 CPT	VP16 counter	ELG1 repair inh	RORg inh	TDP1 cell noCPT
Cc1nc(CCNC(=O)[C@H]2CNC[C@H](C(=O)N3CCOCC3)C2)sc1Cl	28%	/	/	/	/	/
Cc1cccc(C)c1OCc1nc2c3cnn(-c4cccc(F)c4)c3ncn2n1	-1%	18µM*	/	/	/	16µM*
CCCc1cc(=O)oc2cc(OCC(N)=O)ccc12	-5%	/	/	/	/	/
COc1ccc2[nH]c(=O)c(CN(C(=O)c3cccnc3)c3ccc(C)c(C)c3)cc2c1	-10%	12µM*	-1%	?	12%	?
O=C(c1ccc(Cn2c(=O)[nH]c3ccccc3c2=O)cc1)N1CCN(c2ccc(Cl)cc2)CC1	3%	23µM*	-19%	23µM*	?	16µM*
O=C(N/N=C\c1ccccn1)c1ccccc1O	2%	15µM*	4.5µM*	?	2µM*	?
Cc1nnc(SCc2cnc(-c3ccc(C(C)C)cc3)s2)n1C	-12%	7%	11µM*	?	10µM*	7%
O=C(NC1CCCCC1)C(c1cccs1)N(Cc1cccs1)C(=O)c1ccco1 (configuration not stated)	-27%	15µM*	?	?	?	9.2µM*
Ic1ccc(-c2noc(-c3ccco3)n2)cc1	-28%	/	/	/	/	/
CCc1ccccc1NC(=O)Cn1c(-c2nonc2N)nc2ccccc21	-26%	1%	/	/	/	-5%
COc1ccc(/C=C/C(=O)c2ccc(OC)cc2OC)cc1	-5%	?	-6%	18%	13%	?
CC(=O)NNC(=S)NC(=O)C(c1ccccc1)c1ccccc1	-22%	8.2µM*	3%	-20%	?	16µM*
CC(C)Oc1c(I)cc(I)cc1/C=C(\C#N)c1nc2ccccc2[nH]1	-3%	/	/	/	/	/
Clc1ccc(CN(Cc2ccccc2)C(c2cccs2)c2nnnn2C2CCCC2)cc1 (configuration not stated)	0%	15µM*	?	/	-81%	15µM*
Cc1ccsc1C(=O)NCC(c1cccs1)N1CCOCC1 (configuration not stated)	-11%	?	/	/	/	?
CCOC(=O)C1=CCN(S(=O)(=O)c2ccccc2Cl)C1c1cccc(C)c1 (configuration not stated)	2%	?	/	/	/	?
CCOC(=O)/C(=C/c1ccc(OC(=O)c2ccccc2)cc1)C(C)=O	?	18µM*	?	?	?	?
CCCSc1nc(C)cc(C)c1S(C)(=O)=O	23%	2%	-6%	9%	17%	7%
COc1ccc2c(c1)C(NC(C)=O)C(=O)N2CCOc1ccccc1 (configuration not stated)	-26%	/	/	/	/	/
COc1ccc(/C=C/C(=O)Nc2cccc(S(=O)(=O)NC3=NCCCCC3)c2)cc1OC	11%	15µM*	/	?	/	8.2µM*
Cc1ccc(NC(=O)CSc2nc3c(cnn3-c3ccc(C)cc3)c(=O)[nH]2)cc1	-1%	/	/	/	/	/
COc1ccc(-c2nc(C(N)=O)c3[nH]c(=O)n(-c4cccc(C)c4)c3n2)c(OC)c1	32%	?	-6%	?	28%	23µM*
O=C1CC(c2ccco2)CC2=C1C1c3ccccc3C(=O)N1c1ccccc1N2 (configuration not stated)	-13%	?	2%	-1%	21%	23µM*
O=C1NCCOCCN(C(=O)Cc2cccc(F)c2)[C@H]2CCC[C@@H]12	34%	/	/	/	/	/
Cc1cc(C)nc(-n2nc(C)cc2NC(=O)c2cc(=O)c3ccccc3o2)n1	/	/	4%	1%	-34%	/
SMILES	ALOX12 inh	DT40 TDP1 CPT	VP16 counter	ELG1 repair inh	RORg inh	TDP1 cell noCPT
NC(=O)Cn1c(-c2nonc2N)nc2ccccc21	12%	1%	-24%	3%	?	4%
COc1ccccc1CCn1c(=O)cnc2cncnc21	0%	4.6µM*	-7%	/	11%	5.8µM*
Cc1ccccc1NC1=NC(=S)N(c2ccccc2)C12CCCCC2	-5%	18µM*	?	-25%	3.5µM*	?
COCC(=O)N1CCN2C(=O)c3cc(-c4cccc(C(F)(F)F)c4)ccc3NC(=O)[C@H]2C1	-5%	/	/	/	/	/
CC(C)(C)c1ccc(Cn2cnc(-c3ccc([N+](=O)[O-])cc3)c2)cc1	-18%	23µM*	?	?	?	23µM*
FC(F)(F)Oc1ccc(Nc2nc(N3CCOCC3)nc(N3CCOCC3)n2)cc1	-9%	18µM*	-2%	?	6%	16µM*
CCOc1ccccc1NC(=O)CCCc1nc(-c2ccccc2Cl)no1	-9%	13µM*	/	/	/	?
Cc1ccc2c(c1)-c1c(c(C(=O)N3CCN(c4cc(C)ccc4C)CC3)nn1C)CS2	-5%	?	/	/	/	15µM*
Cc1nc(C)c(-c2ccc(SCC(=O)Nc3ccc(F)cc3F)nn2)s1	-30%	?	-4%	18µM*	27%	?
CCc1nnc(SC(CC)C(=O)Nc2ccc(OC)c(Cl)c2)c2cc3occc3n12 (configuration not stated)	-8%	?	/	/	/	?
COc1ccc(-c2cc(N3CCC(NC(=O)Cc4ccc(F)cc4)CC3)n[nH]2)cc1	33%	/	/	/	/	/
Cn1/c(=N/N=C/c2ccccn2)sc2ccccc21	-17%	16%	?	?	10µM*	?
S=C1NC2=C(CCC/C2=C\c2ccc(Cl)cc2)C(c2ccc(Cl)cc2)N1 (configuration not stated)	25µM*	?	?	-22%	15%	23µM*
